From ChEMBL document CHEMBL3988442, “University of Dundee, Small-Polar-MMV Screening Library” (2021) come the findings set out here.

Among all 69,000 compounds or so, about 1,000 (1.4%) showed an effect of 50% or more. Many of the other results were omitted from the sample, so strong results are more common in it than they were.

For the test, the system named is Leishmania donovani. In words: Leishmania intramacrophage assay. Type of test: functional, organism-based. Set-up: scale not given: in the data most compounds retested in dose-response had high values.

As to `CC(=O)N1CCC2(CC1)CCN(C(=O)c1ccc(F)c(C(F)(F)F)c1)C2`, the “Percent Effect” value (30.3 µM, […]) is listed as -8.189%.

On to `COc1cccc(O[C@H]2CCN(c3nc(C)cc(C)n3)CC[C@@H]2O)c1`, for which the “Percent Effect” value (30.3 µM, […]) was -35.99%.

On to `COc1ccnc(N2CCc3ccc(OC(F)F)cc3C2)n1`, for which the “Percent Effect” value (30.3 µM, […]) is given as -15.45%.

As for `COc1ccc(C2CN(c3nc(C)cc(C)n3)CCN2C(C)=O)cc1` (stereo not drawn), the “Percent Effect” value (30.3 µM, […]) was found to be 30.74%.

`COc1ccc2c(c1)CN(c1cc(N3CCCC3CO)ncn1)CC2` (stereo not drawn): the “Percent Effect” value (30.3 µM, […]) is on record as 11.17%.

For the compound `Cc1cc(C)nc(N2CCc3ccc(OC(F)F)cc3C2)n1`, the “Percent Effect” value (30.3 µM, […]) came out at 84.87%.

With `COc1ccc2c(c1)CN(c1nc(C)cc(C)n1)CC2`, the “Percent Effect” value (30.3 µM, […]) stood at 98.91%.

`O=C(CNC(=O)C1(c2ccc(F)cc2F)CCC1)Nc1cccnc1`: the “Percent Effect” value (30.3 µM, […]) is -11.9%.

With `COc1cccc2c1OCC(CNC(=O)CN(C)C1CCCC1)C2` (stereo not drawn), the “Percent Effect” value (30.3 µM, […]) is listed as -18.43%.

On to `CC(C)CN1C(=O)CC[C@H]2CN(C(=O)Cn3ccccc3=O)CC[C@H]21`, for which, for the setting “30.3 µM, […]”, the “Percent Effect” value stood at 3.813%.

As to `NC(=O)N1CCCC(C(=O)N2CCN(c3nsc4ccccc34)CC2)C1` (stereo not drawn), where the note is “30.3 µM, […]”, the “Percent Effect” value is listed as 34.33%.

As to `CCN1CC(C(=O)N2CCN(c3nsc4ccccc34)CC2)CCC1=O` (stereo not drawn), for the setting “30.3 µM, […]”, the “Percent Effect” value stood at 22.5%.

On to `CC(C)N1CCCC(C(=O)N2CCN(c3nsc4ccccc34)CC2)C1` (stereo not drawn), for which the “Percent Effect” value (30.3 µM, […]) stood at 77.99%.

On to `COc1c(C2CCCN2C(=O)CCNc2ncccn2)c(C)nn1C` (stereo not drawn), for which the “Percent Effect” value (30 µM) is on record as 5.312%.

`COc1ccc(CN(C(=O)C2CCCS2)c2ccncc2)cc1` (stereo not drawn): the “Percent Effect” value (30.3 µM, […]) was -1.322%.

On to `COc1ccc(Oc2ccc(C(F)(F)F)cn2)cc1CN1CCCC1`, for which the “Percent Effect” value (30.3 µM, […]) stood at 2.243%.

Consider `COc1cc(Oc2ccc(C(F)(F)F)cn2)ccc1CN1CCCC1`, for which the “Percent Effect” value (30.3 µM, […]) worked out at 61.15%.

For the compound `COc1cc(Oc2ccc(C#N)cn2)ccc1CN1CCCC1`, the “Percent Effect” value (30.3 µM, […]) was 2.326%.

Regarding `COCCOCC(=O)Nc1ccnn1-c1ccc(Cl)cc1`, the “Percent Effect” value (30.3 µM, […]) turned out to be 23.94%.

Take `COCC(=O)Nc1ccnn1-c1ccc(Cl)cc1`: the “Percent Effect” value (30.3 µM, […]) came to 82.71%.

For the compound `CCOCCC(=O)Nc1ccnn1-c1ccc(Cl)cc1`, the “Percent Effect” value (30.3 µM, […]) came out at 0.3355%.

Take `Cc1n[nH]c(C)c1CCN(C)c1ccc(-c2nc(C3CC3)no2)cn1`: where the note is “30.3 µM, […]”, the “Percent Effect” value stood at 22.75%.

`Cc1nc(CCNC(=O)C(N)c2c(C)n[nH]c2C)sc1C` (stereo not drawn): under “30.3 µM, […]”, the “Percent Effect” value is on record as 7.254%.

In the case of `Cc1nc(CNC(=O)NC2CCN(c3cccc(Cl)c3)C2)no1` (stereo not drawn), where the note is “30.3 µM, […]”, the “Percent Effect” value was 40.16%.

As for `CC(C)c1n[nH]c(C2CN(Cc3ncc[nH]3)CCO2)n1` (stereo not drawn), the “Percent Effect” value (30.3 µM, […]) is given as -15.06%.

With `Cc1nc(CN2CCOC(c3nc(C(C)C)n[nH]3)C2)oc1C` (stereo not drawn), under “30 µM, 30.03 µM”, the “Percent Effect” value is reported as -6.521%.

Consider `CC(C)c1n[nH]c(C2CN(Cc3ccno3)CCO2)n1` (stereo not drawn), for which the “Percent Effect” value (30.3 µM, […]) is listed as 53.56%.

Turning to `Cc1cnn(CCNCc2ccc(S(C)(=O)=O)cc2)c1`, the “Percent Effect” value (30.3 µM, […]) is listed as -1.29%.

In the case of `CC(C)CCc1n[nH]c(C(=O)O)c1Br`, the “Percent Effect” value (30.3 µM, […]) was 1.329%.

Regarding `O=C(O)C(F)(F)F.O=C(c1ccco1)N1CC[C@@H]2CN(C3CCOCC3)CCO[C@@H]2C1`, the “Percent Effect” value (30.3 µM, […]) worked out at 39.91%.

Take `O=C(O)C(F)(F)F.O=C(c1ccco1)N1CCO[C@@H]2CN(CC3CC3)CC[C@@H]2C1`: where the note is “30.3 µM, […]”, the “Percent Effect” value worked out at 52.8%.

For `O=C(O)C(F)(F)F.O=C(c1ccco1)N1CCO[C@@H]2CN(Cc3nccs3)CC[C@@H]2C1`, the “Percent Effect” value (30.3 µM, […]) is 43.58%.

Take `CCS(=O)(=O)N1CC[C@H]2[C@H]1CC(=O)N2Cc1csc(C)n1`: the “Percent Effect” value (30.3 µM, […]) worked out at 11.91%.

As to `O=C(C1CCOCC1)N1C[C@H]2CCC[C@@]2(COCc2ccccn2)C1`, under “30.3 µM, […]”, the “Percent Effect” value is reported as 39.51%.

As for `O=C(C1CCC1)N1C[C@@H]2CC[C@H](C1)N(S(=O)(=O)c1ccccc1)C2`, the “Percent Effect” value (30.3 µM, […]) is recorded as -6.923%.

For the compound `O=C1CCC(=O)c2oc3ccc(Br)cc3c2N1`, where the note is “30.3 µM, […]”, the “Percent Effect” value is listed as -16.45%.

For `Cc1cc(Nc2cnccn2)cc(C2CCCN2)n1` (stereo not drawn), the “Percent Effect” value (30.3 µM, […]) came to 50.63%.

As to `Cc1cc(Nc2cnccn2)cc(C2CCCNC2)n1` (stereo not drawn), the “Percent Effect” value (30.3 µM, […]) is reported as -25.49%.

For `Cc1nc(Nc2cnccn2)cc(C2CCCN2)n1.Cl` (stereo not drawn), the “Percent Effect” value (30.3 µM, […]) is given as -4.51%.

On to `CSC1(CNC(=O)CCc2ccc(Cl)s2)CCOCC1`, for which the “Percent Effect” value (30.3 µM, […]) is reported as -1.683%.

Regarding `COCCN1CCC(CNC(=O)c2ccnc(-n3ccnc3)c2)CC1`, under “30.3 µM, […]”, the “Percent Effect” value is reported as -33.66%.

Turning to `CCOCC1CN(Cc2ccoc2)Cc2cn(CC3CC3)nc21` (stereo not drawn), the “Percent Effect” value (30.3 µM, […]) was 26.22%.

With `CCS(=O)(=O)N1CCCC(c2nccn2Cc2ccccn2)C1` (stereo not drawn), the “Percent Effect” value (30.3 µM, […]) amounted to 2.474%.

Turning to `CCS(=O)(=O)N1CCN(C(=O)NC(C)C)CC2(CC(=O)N(C)C2)C1` (stereo not drawn), the “Percent Effect” value (30.3 µM, […]) was 15.87%.

Consider `CCC(CO)NCc1ccc(-c2ccccc2)o1.Cl` (stereo not drawn), for which, for the setting “30.3 µM, […]”, the “Percent Effect” value came to 7.098%.

For `CCC(CO)NCc1ccc(-c2ccc(Cl)cc2)o1.Cl` (stereo not drawn), where the note is “30.3 µM, […]”, the “Percent Effect” value was 78.06%.

Turning to `CCC(CO)NCc1ccc(-c2ccc(F)cc2)o1.Cl` (stereo not drawn), the “Percent Effect” value (30.3 µM, […]) is 4.62%.

Take `CCCn1nnc(NCc2ccc(-c3ccc(Br)cc3)o2)n1`: under “30.3 µM, […]”, the “Percent Effect” value was -28.31%.

On to `CCn1nnc(NCc2ccc(-c3ccc(Br)cc3)o2)n1`, for which the “Percent Effect” value (30.3 µM, […]) was 4.739%.

On to `CCC(CO)NCc1ccc(-c2ccc(Br)cc2)o1.Cl` (stereo not drawn), for which, where the note is “30.3 µM, […]”, the “Percent Effect” value was found to be 86.07%.

As for `CCC(CO)NCc1ccc(-c2ccc(F)c(Cl)c2)o1.Cl` (stereo not drawn), the “Percent Effect” value (30.3 µM, […]) was 76.93%.

As for `CCC(CO)NCc1ccc(-c2ccccc2F)o1` (stereo not drawn), the “Percent Effect” value (30.3 µM, […]) worked out at 4.793%.

Turning to `CC(NCc1ccc(-c2ccc(Cl)cc2)o1)c1nnc2n1CCC2` (stereo not drawn), the “Percent Effect” value (30.3 µM, […]) is -2.109%.
